Values without a mark were called inactive.

Ten compounds from PubChem BioAssay can be followed below.

The test is described as follows: cell viability in Huh7 cells, primary screen, cytotoxicity control for HCV replication inhibitor project, CellTiter-Glo luminescence, basal, 48 h (AID 1143).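 Further: Huh7 hepatoma cells carrying a hepatitis C replication reporter with no stimulus; test concentration not given here.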 As to conditions: Huh7 HCV replicon, higher = more signal, called active from +8 up or from −8 down. Background: ATP-based viability assays read luminescence as a measure of living cells.
Consider `CON=C(C)CCC(=O)OC[C@H]1O[C@H](C#Cc2ccccc2)C=C[C@@H]1Oc1ccc(C)cc1`, for which the z-score is -1.85.
For the compound `CC(C)(C)N1C(=O)[C@H]2[C@H]3[C@H](O)[C@H](O)CC(=NOC[C@@H](O)COCc4ccco4)[C@@H]3CC[C@H]2C1=O`, the z-score was 0.257.
Regarding `CO[C@@H]1[C@H](O)CO[C@H]1C=Cc1ccccc1`, the z-score is -0.536.
Consider `CCN1C(=O)[C@H]2[C@H]3[C@H](O)[C@H](O)CC(=NOCC[C@@H]4C=C[C@H](OC(C)=O)[C@@H](COC(C)=O)O4)[C@@H]3CC[C@H]2C1=O`, for which the z-score is -0.0735.
On to `CO[C@@H](C1CCCCC1)[C@@H](C)[C@H](OCc1cccc(Br)c1)[C@@H](C)CO`, for which the z-score was -2.1.
With `CCOC(=O)CCN1C(=O)[C@H]2[C@H]3[C@H](O)[C@H](O)CC(=NOCC(C)C)[C@@H]3CC[C@H]2C1=O`, the z-score is -1.76.
As to `CCOC(=O)CCN1C(=O)[C@H]2[C@H]3[C@H](O)[C@H](O)CC(=NO[C@@H]4O[C@H](CO)[C@@H](O)[C@H](O)[C@H]4O)[C@@H]3CC[C@H]2C1=O`, the z-score is -0.784.
On to `CO[C@H]1COC(=O)CC=C[C@@H](C)COC(=O)[C@H]2CCCN2C(=O)CC=C[C@H]1C`, for which the z-score was 0.0653.
Then `CCOC(=O)[C@H](Cc1ccccc1)NC(=O)CCC1CC(OC(=O)NCc2cccc3ccccc23)CC2(CCCC(COC(=O)NCCc3ccccc3OC)O2)O1` (stereo not given in full), with -0.534.
In the case of `Cc1ccc(S(=O)(=O)N[C@@H]2COC(=O)CC=C[C@@H](C)[C@H](NS(=O)(=O)c3ccc(C)cc3)COC(=O)[C@H](C)NC(=O)CC=C[C@H]2C)cc1`, the z-score was 0.218.
